# Results: the supplement of paper PMC7366291
# Counter-ions that a name gives are not always drawn. ± gives the standard deviation.
# Tested on: Danio rerio Tg(wt1b:EGFP) embryo, pronephros
# Assay: glomerular separation, fold change vs DMSO control; higher = glomeruli further apart (abnormal)
# Details: 25 µM; exposure: 24-48 hpf
# Method in brief: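 Dechorionated Tg(wt1b:EGFP) zebrafish embryos were exposed to 25 μM compound in 0.5% DMSO, HEPES-buffered E3 with 0.003% PTU, from 24 to 48 hpf at 28.5°C. Pronephroi were imaged dorsally in agarose-filled 96-well plates (470 nm, 10 z-slices). On maximum projections, 16 reference points were set manually in Fiji and a macro computed distances and angles. Values more than 2 SD from the feature mean were excluded. Each feature is a fold change relative to the mean of same-day DMSO controls.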
row,SMILES,glomerular separation
1,Cc1ccccc1C(OCCN(C)C)c1ccccc1 (stereo unspecified) [Orphenadrine hydrochloride],0.79 ± 0.21
2,C#C[C@]1(O)CC[C@H]2[C@@H]3CCc4cc(O)ccc4[C@H]3CC[C@@]21C [Ethinylestradiol],1.64 ± 0.76
3,CCCN(CCC)S(=O)(=O)c1ccc(C(=O)O)cc1 [Probenecid],1.41 ± 0.61
4,CCN(CC)CCOCCOC(=O)C1(c2ccccc2)CCCC1 [Carbetapentane citrate],0.953 ± 0.34
5,CCCOc1cc(N)ccc1C(=O)OCCN(CC)CC [Propoxycaine hydrochloride],0.859 ± 0.24
6,c1ccc([C@H]2CN3CCSC3=N2)cc1 [Levamisole hydrochloride],0.699 ± 0.16
7,O=C1OCCN1/N=C/c1ccc([N+](=O)[O-])o1 [Furazolidone],0.83 ± 0.29
8,O=C(Oc1cccc2cccnc12)c1ccccc1 [Benzoxiquine],3.04 ± 1.1
9,CN(C)CCC(c1ccccc1)c1ccccn1 (stereo unspecified) [Pheniramine maleate],0.928 ± 0.19
10,O=c1[nH]c(=O)n(C2CCCO2)cc1F (stereo unspecified) [Tegafur],1.02 ± 0.41
11,NC(=O)N1c2ccccc2CC(=O)c2ccccc21 [Oxcarbazepine],0.94 ± 0.28
12,Cc1cc2c(s1)Nc1ccccc1N=C2N1CCN(C)CC1 [Olanzapine],0.786 ± 0.41
13,Cc1cc(O)c(C(=O)N[C@@H](C(=O)N[C@@H]2C(=O)N3C(C(=O)O)=C(CSc4nnnn4C)CS[C@H]23)c2ccc(O)cc2)cn1 [Cefpiramide],1.22 ± 0.39
14,CC(=O)[C@H]1CC[C@H]2[C@@H]3C[C@H](C)C4=CC(=O)CC[C@]4(C)[C@H]3[C@@H](O)C[C@]12C [Medrysone],1.02 ± 0.44
15,CC(=O)OCC(CCn1cnc2cnc(N)nc21)COC(C)=O [Famciclovir],0.793 ± 0.23
16,O=C(O)CCc1nc(-c2ccccc2)c(-c2ccccc2)o1 [Oxaprozin],4.33 ± 1.5
17,Cc1c(NC(=O)c2cccnc2)c(=O)n(-c2ccccc2)n1C [Nifenazone],0.806 ± 0.28
18,CC(=O)CC(c1ccc([N+](=O)[O-])cc1)c1c(O)c2ccccc2oc1=O (stereo unspecified) [Acenocoumarol],0.834 ± 0.45

row,SMILES,glomerular separation
1,C=C1C[C@H]2[C@@H]3C=C(C)C4=CC(=O)CC[C@]4(C)[C@H]3CC[C@]2(C)[C@@]1(OC(C)=O)C(C)=O [Melengestrol acetate],0.846 ± 0.24
2,CN1[C@@H]2CC[C@H]1C[C@@H](OC(=O)c1c[nH]c3ccccc13)C2 [Tropisetron hydrochloride],1.8 ± 0.91
3,COc1c(N2CCNC(C)C2)c(F)cc2c(=O)c(C(=O)O)cn(C3CC3)c12 (stereo unspecified) [Gatifloxacin],0.71 ± 0.24
4,COc1cccc2c1C(=O)c1c(O)c3c(c(O)c1C2=O)C[C@@](O)(C(=O)CO)C[C@@H]3O[C@H]1C[C@H](N)[C@@H](O)[C@H](C)O1 [Epirubicin hydrochloride],1.93 ± 0.41
5,O=c1[nH]c(=O)n([C@H]2C[C@H](O)[C@@H](CO)O2)cc1F [Floxuridine],0.88 ± 0.33
6,CCOc1nc2cccc(C(=O)O)c2n1Cc1ccc(-c2ccccc2-c2nnn[nH]2)cc1 [Candesartan],0.996 ± 0.37
7,CC1CC(OC(=O)C(O)c2ccccc2)CC(C)(C)N1C (stereo unspecified) [Eucatropine hydrochloride],0.748 ± 0.31
8,Oc1c(I)cc(Cl)c2cccnc12 [Clioquinol],4.35 ± 1.5
9,NS(=O)(=O)c1cc2c(cc1Cl)NCNS2(=O)=O [Hydrochlorothiazide],1.03 ± 0.25
10,CC(C)Cc1ccc([C@H](C)C(=O)O)cc1 [S-(+)-ibuprofen],4.34 ± 2.3
11,COc1cc2nc(N3CCN(C(=O)C4COc5ccccc5O4)CC3)nc(N)c2cc1OC (stereo unspecified) [Doxazosin mesylate],0.958 ± 0.6
12,CC(C)(C)NCC(O)c1cc(O)cc(O)c1 (stereo unspecified) [Terbutaline hemisulfate],1.1 ± 0.36
13,CCOC(=O)C1=C(C)NC(C)=C(C(=O)OC)C1c1cccc(Cl)c1Cl (stereo unspecified) [Felodipine],5.36 ± 2.5
14,COc1cc(C(=O)NCc2ccc(OCCN(C)C)cc2)cc(OC)c1OC [Trimethobenzamide hydrochloride],1.09 ± 0.18
15,C[C@@H]1NC(=O)NC1=O [Methylhydantoin-5-(L)],0.772 ± 0.24
16,C[C@H](CCC(=O)O)[C@H]1CC[C@H]2[C@@H]3[C@H](O)C[C@@H]4C[C@H](O)CC[C@]4(C)[C@H]3CC[C@]12C [Chenodiol],2.11 ± 0.81
17,O=C(O)CCCC[C@@H]1SC[C@@H]2NC(=O)N[C@@H]21 [Biotin],0.993 ± 0.31
18,CCN(CC)CCNC(=O)c1cc(Br)c(N)cc1OC [Bromopride],0.903 ± 0.35
